# The supplement of paper PMC11417369
# Whole data set: some 25,000 sequences, median “ln(normalized median fluorescence intensity)” near 7.1, cut for the highest 2% near 10. The list comes from a sample in which the highest values are over-represented; it also holds similar and randomly drawn sequences.
# Test system: PfSIP2 AP2 domain 1 (GST-tagged)
# Experiment: gcPBM binding intensity (ln(normalized median fluorescence intensity)); higher = stronger DNA binding
# How it was run: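 GST-tagged P. falciparum DNA-binding domains produced in E. coli were incubated for 1 h on an Agilent 4 × 180k array of primer-extended double-stranded 36-bp intergenic genomic probes with negative controls. Binding intensity is the highest Masliner-normalised natural-log median intensity across replicate spots of either probe orientation, with bound protein detected by Alexa488 anti-GST antibody at 488 nm.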
row,Sequence,gcPBM binding intensity (ln)
1,TATTAAATTATATAGACACACATTATGTATATATAT [CACACA_site345],7.49
2,TATATAATACGAATTTGTACATATTAAATAAATTAT [XGTACX_site93],6.84
3,TATGGAATAAATTTATCCATACATCTTATAACATAT [XGTACX_negctrl_site500],6.78
4,CCATATTTCATTAATGAACACACAAAGAGGTATATA [CACACA_site8431],7.11
5,TTCTAATATTTACATAATATATAGAAATATAAAGGT [XGTACX_negctrl_site504],7.4
6,AAGACAATATATGCAGTGCATATACATACATATATA,8.3
7,ATCTTAACTCTATGCACACATAAAAGTATATAAATA [CACACA_site2256],7.7
8,CACGTGAAAATACAAGCATGCAAGCTTTTTTTTTCT [TGCATGCA_site642],6.53
9,AGGTGCAAAAATAAAACATGCAAAAATAAAAATGAA [TGCATGCA_site502],9.93
10,CTCCTCATATAATTTTGTACATAAAAAATTACCATT [XGTACX_site3879],7.31
11,CCTTTCCTTTTATAAGTGCATATAACAAATGTATAC [GTGCAC_site9872],8.88
12,AAATACATATTTAGAAGTACATTTATACATTTAATA [XGTACX_site8871],7.04
13,GTCAAATTTTTGTGCACACATATATAGTTATTATTA [CACACA_site2241],10
14,ATTTTATGAAATGTTGCACACAAAAAACAACATGTT [CACACA_site8408],7.66
15,ACCATATAAAGTTAGGTGCATTTGTATGTATCTTAC,9.18
16,TTTTTGTTCTATATGGTGCATGTTTATATTCGTATT,10.3
17,TGTGCGGAAATAAGTGCACACATAGATATCTGTATT [CACACA_site5935],10.9
18,ACATATCGGGTGCATTAACACACATTTATTTGAATA [CACACA_site8736],11.6
19,AATAATATATGGTGTACACAAAAGTATAAATAATTT [CACACA_site5338],7.15

row,Sequence,gcPBM binding intensity (ln)
1,CCATATTTAATAAAATGTACTCATTCTTTTATTTTA [XGTACX_site7802],7.11
2,AAAACATAAATACATACACACATAATATATATTAAT [CACACA_site109],7.06
3,TTATTTATTTATATAGTGCAATAAACACATAAATAG,8
4,TAAAAAATAAGATATACACACATATATTTATTTATA [CACACA_site7158],6.72
5,AACTTTTTACAAACAGGTACGCATATATATATATAT [XGTACX_site5081],8.9
6,ACGACATATGGATGATGTACTATCTTTATTATACAT [XGTACX_site6857],6.89
7,TACTTATTTGATTGGGTGCATATATATAGTATGTAT [GTGCAC_site9845],10.6
8,AATAAATTGAAACACACACACACATATATATATATA [CACACA_site848],9.2
9,AAAATATAAATTCATGTGCACATATATATTTTGTTA [GTGCAC_site9782],8.24
10,ATGAATAAATAGGTCACACACAAATATATATAAATA [CACACA_site2416],6.98
11,TTTATATGTATTAAGTGTACACATATAATGTGTTTG [XGTACX_site6629],7.29
12,ACAAAATTTACAAAATGTACAAAATATACAAAATAT [XGTACX_site6465],6.99
13,TTATTTATTTATTCATGTACGTGTATTTTTTAAAAA [XGTACX_site7915],7.28
14,AAATATATGTTATATGTGCACTTTTTTTTTTTTTTT [GTGCAC_site9667],10.4
15,AATATAAAAATGCACACACACAAAAAAAAAAAAAAA [CACACA_site6546],7.37
16,AAAAAAAAAATTTTCGTGCACATAAGAAAATTTAAA [GTGCAC_site9788],9.36
17,TAAACATAAATATGCACACATATACATATATTCATA [CACACA_site2667],7.34
18,ACAAATATGAGAAATTGTACATATAATAAAATAGTA [XGTACX_site2573],6.93
19,TGCACAAAATTATGCACACACCTAAAATTAATTTTT [CACACA_site5596],8.28

row,Sequence,gcPBM binding intensity (ln)
1,CCATAGATATTTTATACACACATATAATATATTAAT [CACACA_site373],7.17
2,TATATATATATAATATGTACATATAATCAACATTTT [XGTACX_site3915],8.68
3,ATAAATAAATTTATACGTACACATAATATATATATA [XGTACX_site4634],8.89
4,CATATATGGTTATATACATGCACCATTATATTATTA [TGCATGCA_site520],10.3
5,TTTTGTTACTTTTATGTGCACTTATAAAACGAACTA [GTGCAC_site9551],10.3
6,TTATACCATATTTATAGTACGTACAAATAAATCAAT [XGTACX_site4975],7.3
7,GAAGTTAGTGTTGACTGTACATATATATGTATATAT [XGTACX_site7243],7.21
8,AAAAATAAATATACATGTACATAATAATAATATATA [XGTACX_site8359],6.97
9,TACGTAATAATATGCACACAAATAAACTTTATAAAT [CACACA_site3501],8.22
10,ATTTTATGTTGAAAGTGTACGTATTAATATGTAGAA [XGTACX_site245],7.34
11,TATACAAGTATATAGGTGCATATATAAGTATATATT [GTGCAC_site9994],10.3
12,GCCAATAAAGATGTGGTGCATTATATATATATATAT,10.6
13,CTTCTTATTTTCTAATGTACGTACAAATCATTTATA [XGTACX_site2176],8
14,AAAAAAAGAAATTAGGTGCATAGCATTAACCGATAA [GTGCAC_site9582],10.1
15,AAATATAATTAATGATGTACACTTATAGATATTGAT [XGTACX_site8435],7.09
16,TACATATATATTTGTTCACACACACCCAAAAAAAAA [CACACA_site8788],7.01
17,ATATTTTATATAATAGTGCAAATAATATTAAATAAT,8.4
18,AATACAATTTTTAACACACACACAATAATACAGATA [CACACA_site4823],7.17
19,TGTACACCCAGAAATGCACACACATATATATATATA [CACACA_site8716],9.53
